High-throughput results from PubChem.
In the library only some 2.7% were active in any assay of this set; here they are far more common.
KDM5B inh: blocks human KDM5B histone demethylase activity. Q9UGL1. KDM5B demethylase, FDH-coupled NADH fluorescence (FDH is formaldehyde dehydrogenase). Potency, µM (series often up to 57.7 µM), usual class: inhibitors. actives 2.6% (n = 220,000); further: potency means the concentration at half of the fitted maximal effect; 0% is about no effect; nearly all actives have a fitted effect of over 70% in size
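Coupled FDH/NAD⁺ fluorescence readout. KDM5BΔAP 200 nM final; compound titration, 10 min RT preincubation; substrate mix 12.5 µM H3K4me3, 25 µM 2-OG, 50 µM Fe(II), 100 µM ascorbate, 0.25 mM NAD⁺, 0.25 U/mL FDH; ΔRFU over 30 min.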
IP6K1 inh: inhibitors of human IP6K1 | Q92551 | IP6K1 kinase, ADP-Glo luminescence, 2 h; stronger effect = lower value | activity change, % (series mostly up to about 58 µM) | actives 0.81% (n = 140,000); in the data active means activity change below about -25%; further: on the % scale 0 is the no-effect control and ±100 the full control effect
Target sequence (Q92551 whole entry, looked up): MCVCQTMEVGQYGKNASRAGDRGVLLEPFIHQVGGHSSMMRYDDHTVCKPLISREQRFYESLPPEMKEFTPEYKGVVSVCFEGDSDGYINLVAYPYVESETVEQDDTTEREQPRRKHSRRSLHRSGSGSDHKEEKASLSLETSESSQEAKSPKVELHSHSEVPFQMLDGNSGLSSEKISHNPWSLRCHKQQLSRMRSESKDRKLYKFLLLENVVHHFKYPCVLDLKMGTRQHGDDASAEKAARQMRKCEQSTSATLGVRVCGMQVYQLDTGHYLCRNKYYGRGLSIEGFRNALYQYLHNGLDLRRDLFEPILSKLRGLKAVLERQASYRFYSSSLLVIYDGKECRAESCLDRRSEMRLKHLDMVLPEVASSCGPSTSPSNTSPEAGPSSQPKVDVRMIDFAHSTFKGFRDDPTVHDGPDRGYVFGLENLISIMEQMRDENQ
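ADP-Glo luminescence measures ADP made by human IP6K1 during a 2 h RT reaction with ATP/IP6 (mix at 1.3 mM/130 uM); top library doses 57.5 and 19.1 uM final.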
IP6K1 inh cnf: human IP6K1 inhibition, confirmatory | shares compounds with IP6K1 inh | recombinant IP6K1 kinase, ADP-Glo luminescence, 2 h | Potency, µM (series often up to 49 µM), without a hit: at the highest dose activity change, negative = inhibition, usual class: inhibitors | actives 13% (n = 1,200); further: potency means the concentration at half of the fitted maximal effect; on the % scale 0 is the no-effect control and ±100 the full control effect; nearly all actives have a fitted effect of over 65% in size
An asterisk follows results filed as active; i = inactive; ? = inconclusive; / = no result given; ! = not confirmed by another sample; [ ] = remark or other dose. Unless noted, the call rests on the fitted dose curve; in most records, active means well fitted inhibition curve with a large enough effect; inconclusive means small, poorly fitted or top-dose-only effect; inactive means no such curve, though single readings can be large or run the other way.

SMILES	KDM5B inh	IP6K1 inh	IP6K1 inh cnf
O=C(CSc1ncc(-c2ccc(F)cc2)o1)Nc1ccc(Cl)cc1	i	/	/
OCc1ccc(CN2CCC[C@H]2c2nc(-c3ccc(N4CCOCC4)nc3)no2)o1	?	2	/
Cc1ccc([N+](=O)[O-])cc1S(=O)(=O)N1CCn2cccc2C1c1ccccc1F (stereo not given)	?	-26*	-20%
Cc1cc(C(=O)N2CCN(S(=O)(=O)c3ccccc3)CC2)c(C)n1C(C)C	i	/	/
COc1ccc(NC(=O)c2ccc3c(c2)C2(CCCN(C)C2)CN3Cc2cccnc2)cc1 (stereo not given)	i	6	/
Fc1ccc(-c2cc3c(cn2)CN(Cc2ccncc2)CCN3)cc1Cl	35µM*	0	/
Cc1ccc(-c2cc(C(F)(F)F)c(C#N)c(SCC(=O)O)n2)cc1	?	-35*	3%
COc1ccc(CN2CCCC(c3cc(=O)[nH]c(C)n3)C2)c(OC)c1C (stereo not given)	i	4	/
O=C(Cc1c[nH]c2ncc(-c3cccc(Cl)c3)cc12)NCc1cccnc1	?	-27*	?
CC1CCN(S(=O)(=O)N2CCC(C(=O)N3CCc4nc5cc[nH]n5c(=O)c4C3)CC2)CC1	?	19	/
COc1ccc(-n2cc(CN3CCC(CO)CC3)c(-c3cccc(F)c3)n2)cc1	?	18	/
COc1ccc(NC(=O)c2cc(C3CC3)nc3c2c(C)nn3-c2ccccc2)cc1	?	1	/
O=C(O)Cn1nnc(-c2ccc(OCc3cccc(C(F)(F)F)c3)cc2)n1	?	-30*	?
CC(=O)Nc1ccc(NC(=O)c2cc(-c3ccncc3)cn2Cc2ccccc2C)cc1	?	-10	/
COc1cccc2c(=O)cc(CSCC(=O)Nc3cccc(Cl)c3)[nH]c12	i	/	/
Cc1ccc([N+](=O)[O-])cc1S(=O)(=O)N(C)/N=C/c1cnc2ccc(Br)cn12	/	-25*	?
COc1ccc(NC(=O)CC#N)c(C)c1	i	/	/
COc1ccc(NC(=O)/C=C/c2ccc3ccccc3n2)c(OC)c1	i	/	/
O=C(c1cccc(Cl)c1)N1CCN(C(=O)c2nc3cccnc3n(CCc3ccccc3)c2=O)CC1	/	0	/
CN1CCN(c2cc(=O)c3ccnc(-c4ccc(Cl)cc4)c3o2)CC1	35µM*	-32*	?
COc1ccc(-c2nc(-c3c(C)noc3C)cc3[nH]c(C)cc23)cn1	35µM*	-31*	?
Cc1ccc(F)c(C(=O)N[C@H](Cc2ccccc2)C2CC(O)C2)c1Cl (stereo not given in full)	i	-34*	-11%
O=C(Cc1ccccc1F)N1CCN(c2nnc3ccc(Cl)cn23)CC1	?	40	/
O=C(c1cc2ccccc2[nH]1)N1CCNc2cnc(Nc3ccccc3)nc2C1	?	-6	/
COc1cccc(-c2cnc3[nH]cc(CC(=O)NCc4cccnc4)c3c2)c1	?	-27*	?
SMILES	KDM5B inh	IP6K1 inh	IP6K1 inh cnf
COc1ncccc1CNC[C@H]1Cn2cc(-c3ccc4c(c3)OCCCO4)nc2CO1	?	4	/
COc1ccc(-c2cc3nc4c(c(=O)n3[nH]2)CN(C(=O)c2sccc2C)CC4)cc1	?	3	/
CNC(=O)c1cc(-c2ccccc2C)cc2c1OCCN2Cc1cccnc1	?	4	/
Cc1cccc(C)c1NC(=O)CN(C)S(=O)(=O)c1ccc2[nH]c3c(c2c1)CCCC3	?	-26*	21%
CCCCCCCC(=O)[O-].CCCCCCCC(=O)[O-].[Zn+2]	/	-36*	?
COc1ccc(CC(=O)N[C@@H]2CN(C)C[C@H]2CN(C)C)cc1	i	-17	/
FC(F)(F)c1cc(-c2ccccn2)nc2c(-c3ccc(Cl)cc3)cnn12	i	/	/
COc1ccc(-c2nccn3cc(C(=O)NCCc4cccnc4)nc23)cc1	28µM*	13	/
O=C(N[C@@H]1C[C@@H]2CO[C@H](c3ccccc3)C[C@@H]2C1)c1ccc2c(c1)OCCCO2	/	3	/
NC(=O)Cc1c[nH]c2ncc(-c3ccc(Oc4ccccc4)cc3)cc12	?	-42*	?
CC(C)c1cc(C=O)c(O)c(C=O)c1	i	/	/
CCCn1c(C)cnc1CC1CCCN(S(=O)(=O)c2cccs2)C1 (stereo not given)	i	2	/
c1ccc(-c2noc(-c3cncnc3N3CCN(c4ccccc4)CC3)n2)cc1	?	-13	/
O=C(Nc1ccc(Cl)c2ncsc12)c1ccc(S(=O)(=O)N2CCCCC2)cc1	i	/	/
COc1ccc(-c2cn3cc(C(=O)NCc4cccc(C(F)(F)F)c4)nc3s2)cc1	/	2	/
FC(F)Sc1nnc(-c2ccccc2)c2ccccc12	i	/	/
O=C(NCCc1ccccc1)C1CCN(c2nc3ccccc3nc2C(F)(F)F)CC1	i	-1	/
O=C(Cc1c[nH]c2ccccc12)NCCc1cccc(Cl)c1	i	/	/
O=C(CCS(=O)(=O)c1ccccc1)N(Cc1cccnc1)c1nc2ccc(F)cc2s1	?	-26*	-12%
CCn1c2ccccc2c2cc(CN3CCN(Cc4ccccc4F)CC3)ccc21	?	-26*	-1%
Cc1nn(-c2ccccc2)c2c1C(C1CC1)N(CC1CN(C(=O)c3ccc(F)cc3)C1)C2=O (stereo not given)	/	10	/
Cc1cccc2c1NC(=O)C2(c1ccc(O)cc1)c1ccc(O)cc1	/	-26*	1%
O=C(NCCC1=CCCCC1)c1nnn2cc(-c3ccccc3)[nH]c(=O)c12	?	0	/
Cc1ccc(C)c(N2CCN(c3ccc(NC(=O)c4cccs4)cc3C(=O)O)CC2)c1	?	-33*	?
CCCC(=O)N1Cc2ccccc2CC2(CCCN(C)C2)C1 (stereo not given)	i	0	/
SMILES	KDM5B inh	IP6K1 inh	IP6K1 inh cnf
Cc1cccc(C(C)C)c1NC(=O)c1ccc2c(c1)CCC2	i	/	/
CC(C)Cn1nc(C(=O)Nc2nc(-c3ccc4c(c3)OCCO4)cs2)c2ccccc2c1=O	i	/	/
CNC(=O)c1cc(C2CC2)nc2onc(C3CCCN(C(=O)C4CCCC4)C3)c12 (stereo not given)	/	-1	/
COCCNc1ncc(-c2cccc(NC(C)=O)c2)c2c1OCC2	40µM*	0	/
CN(C)c1cccc(-c2nc(-c3nnn4c3COC(c3ccccc3Cl)C4)no2)c1 (stereo not given)	i	16	/
O=S(=O)(Nc1nc2ccccc2nc1Nc1ccc(F)cc1)c1cccs1	i	/	/
O=C(c1cccc(Cl)c1)N1CCN(Cc2ccccc2-c2ccccc2F)CC1	/	0	/
CCc1ccc(OC(=O)CSc2nnc(-c3ccc4c(c3)OCO4)o2)cc1	?	-1	/
Cn1c(C(=O)NCC2CCN(CC(F)(F)F)C2)cc2ccccc21 (stereo not given)	i	/	/
O=C1CC(c2ccccc2)Sc2nc(-c3ccc(F)cc3)nn21 (stereo not given)	i[11.5 µM]	-27*	2%
Cn1cc(-c2cnc3[nH]cc(CC(=O)NCc4ccc5c(c4)OCO5)c3c2)cn1	i	-20	/
O=C(N[C@H](Cc1ccccc1)C1CC(O)C1)c1cnn(Cc2ccccc2)c1 (stereo not given in full)	i	-9	/
CCOc1ccc(NC(=O)CC2C(=O)N(c3ccc(C)cc3)C(=O)N2Cc2ccc(OC)cc2)cc1 (stereo not given)	i	-14	/
CCN(Cc1nc2ccccc2c(=O)[nH]1)C(=O)CNC(=O)c1ccc(Cl)cc1	i	/	/
O=C(Nc1ccc2oc(-c3ccccc3F)nc2c1)c1ccccc1Cl	?	-49*	?
CCC(C)C(=O)Nc1nc(-c2c(C)[nH]c3ccccc23)cs1 (stereo not given)	i	/	/
C[C@]12CC[C@H](O)CC1=CCC[C@@H]2OC(=O)Nc1ccccc1	/	19	/
